The values that follow come from PubChem BioAssay (EPA / NIEHS).

Values joined by “and” are separate entries in the source; they are usually repeats but may differ in a detail not shown here. Equal entries are not always repeated. Records with an inconclusive call do not appear. Active and inactive are the calls of the source. Rule for the calls, unless noted: active = hit-call score of the fitted dose curve at least 0.9, where 1 is the maximum; inconclusive = response in the unintended direction; inactive = score below 0.9.

In assay [1] the test system is Brachyury (BRA) Protein Expression, Deisenroth Lab, TBXT (gene 6862). Put plainly: CCTE_Deisenroth_DEVTOX-GLR_legacy_Bra: (Legacy) CCTE's DevTox GLR-Endo Assay Evaluation of Brachyury (BRA) Protein Expression, Deisenroth Lab (AID 2284329; active = hit-call score of the fitted dose curve at least 0.9, where 1 is the maximum; inactive = score below 0.9). The gist of the method:
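Human pluripotent RUES2-GLR line was exposed twice during 48 h differentiation to a 10-point series, 1 nM - 200 uM. Fraction of Bra-positive cells was scored by imaging against pluripotent baseline and fitted after 0.2% DMSO subtraction.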

The nature of assay [2]: CCTE_Deisenroth_DEVTOX-GLR_legacy_CellCount: (Legacy) Viability Assessment in CCTE's DevTox GLR-Endo Assay, Deisenroth Lab (AID 2284331; active = hit-call score of the fitted dose curve at least 0.9, where 1 is the maximum; inactive = score below 0.9). Conditions: actives raise or lower the signal. A digest of the protocol:
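RUES2-GLR human pluripotent cells were seeded 24 h, then differentiated 48 h with two compound doses at 24 h intervals (10-point, 1 nM - 200 uM). Fixed nuclei were imaged and counted; bidirectional fitting versus 0.2% DMSO.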

In assay [3] the test system is SRY-box transcription factor 17 (SOX17) Protein Expression, Deisenroth Lab, SOX17 (gene 64321). Put plainly: CCTE_Deisenroth_DEVTOX-GLR_legacy_Sox17: (Legacy) CCTE's DevTox GLR-Endo Assay Evaluation of SRY-box transcription factor 17 (SOX17) Protein Expression, Deisenroth Lab (AID 2284341; active = hit-call score of the fitted dose curve at least 0.9, where 1 is the maximum; inactive = score below 0.9). The conditions noted are these: actives raise or lower the signal. A digest of the protocol:
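Percent SOX17-positive cells, scored by high-content imaging as mean intensity exceeding pluripotent-control median by 5x BMAD, divided by cell count. Human RUES2-GLR endoderm differentiation, 48 h, two exposures 24 h apart, 1 nM–200 uM; DMSO-referenced bidirectional fitting.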

The test system of assay [4] is SRY-box transcription factor 2 (SOX2) Protein Expression, Deisenroth Lab, SOX2 (gene 6657). Put plainly: CCTE_Deisenroth_DEVTOX-GLR_legacy_Sox2: (Legacy) CCTE's DevTox GLR-Endo Assay Evaluation of SRY-box transcription factor 2 (SOX2) Protein Expression, Deisenroth Lab (AID 2284346; active = hit-call score of the fitted dose curve at least 0.9, where 1 is the maximum; inactive = score below 0.9). A digest of the protocol: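 hPSC RUES2-GLR, 384-well; 24 h seed → 48 h endoderm differentiation, 2 doses q24h, 1 nM–200 uM. Fix, nuclear dye, 5 fields/well. Sox2+ cells/cell count; cell positive if >5x BMAD over endoderm ctrl; gain direction vs DMSO.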

Assay [5] addresses Estrogen receptor (Homo sapiens) (UniProt P03372). Put plainly: CCTE_Deisenroth_AIME_96WELL_LUC_Active: CCTE's 96-well Estrogen Receptor Transactivation Assay with AIME metabolic competence (ERTA luciferase; metabolism positive), Deisenroth Lab (AID 2284023). A digest of the protocol: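 Chemicals pre-incubated 2 h with alginate-immobilized phenobarbital/beta-naphthoflavone-induced male Sprague Dawley rat liver S9, then medium transferred to VM7Luc4E2 cells for 24 h luciferase read-out. 10-point series 0.002 - 200 uM; fitted relative to 17beta-estradiol.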

Assay [6] has the same target. Put plainly: CCTE_Deisenroth_AIME_96WELL_LUC_Inactive: CCTE's 96-well Estrogen Receptor Transactivation Assay without AIME metabolic competence (ERTA luciferase; metabolism negative), Deisenroth Lab (AID 2284025). A digest of the protocol: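 VM7Luc4E2 breast cells, luciferase read 24 h after dosing with medium pre-incubated 2 h on alginate-water lids (metabolism negative). 10-point series 0.002–200 uM, single technical replicate, n≥4; fit relative to 17beta-estradiol.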

Assay [7] can be described thus: CCTE_Deisenroth_AIME_96WELL_CTox_Active: Cytotoxicity Assessment (CTOX) in CCTE's 96-well Estrogen Receptor Transactivation Assay with AIME metabolic competence (metabolism positive), Deisenroth Lab (AID 2284028). A digest of the protocol:
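Chemicals (0.002–200 uM) were first incubated 2 h with alginate-immobilized phenobarbital/beta-naphthoflavone-induced male rat liver S9; conditioned medium then went onto VM7Luc4E2 cells for 24 h, with viability read by protease-substrate fluorescence, fitted bidirectionally.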

A short description of assay [8]: CCTE_Deisenroth_AIME_96WELL_CTox_Inactive: Cytotoxicity Assessment (CTOX) in CCTE's 96-well Estrogen Receptor Transactivation Assay without AIME metabolic competence (metabolism negative), Deisenroth Lab (AID 2284029). The gist of the method: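 Chemicals (0.002 - 200 uM, 10 points) incubated 2 h with alginate-water microspheres (no S9), then medium moved onto VM7Luc4E2 cells for 24 h. Viability by protease-substrate cleavage to fluorescent probe; bidirectional fitting.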

Another assay concerns DIO2 (gene 1734). Put plainly: CCTE_GLTED_hDIO2: CCTE's human Deiodinase 2 (DIO2) Inhibition Assay, Great Lakes Toxicology and Ecology Division (GLTED) Lab (AID 2284050). The gist of the method: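 Cell-free human DIO2 incubated 3 h with chemical; liberated iodide quantified by Sandell-Kolthoff absorbance. Triplicate plates; loss of signal fitted vs DMSO.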
The test system of the next assay is DIO3 (gene 1735). The assay is described as follows: CCTE_GLTED_hDIO3: CCTE's human Deiodinase 3 (DIO3) Inhibition Assay, Great Lakes Toxicology and Ecology Division (GLTED) Lab (AID 2284055).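 Note: potency is for inhibition seen as loss of released iodide signal.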 The gist of the method: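 Human DIO3 from an adenovirus expression system is incubated 3 h with test chemical. Released iodide is quantified by Sandell-Kolthoff absorbance, in triplicate plates. Loss of signal is fitted relative to DMSO.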

Estrogen receptor (Homo sapiens), sequence (P03372 whole entry, looked up): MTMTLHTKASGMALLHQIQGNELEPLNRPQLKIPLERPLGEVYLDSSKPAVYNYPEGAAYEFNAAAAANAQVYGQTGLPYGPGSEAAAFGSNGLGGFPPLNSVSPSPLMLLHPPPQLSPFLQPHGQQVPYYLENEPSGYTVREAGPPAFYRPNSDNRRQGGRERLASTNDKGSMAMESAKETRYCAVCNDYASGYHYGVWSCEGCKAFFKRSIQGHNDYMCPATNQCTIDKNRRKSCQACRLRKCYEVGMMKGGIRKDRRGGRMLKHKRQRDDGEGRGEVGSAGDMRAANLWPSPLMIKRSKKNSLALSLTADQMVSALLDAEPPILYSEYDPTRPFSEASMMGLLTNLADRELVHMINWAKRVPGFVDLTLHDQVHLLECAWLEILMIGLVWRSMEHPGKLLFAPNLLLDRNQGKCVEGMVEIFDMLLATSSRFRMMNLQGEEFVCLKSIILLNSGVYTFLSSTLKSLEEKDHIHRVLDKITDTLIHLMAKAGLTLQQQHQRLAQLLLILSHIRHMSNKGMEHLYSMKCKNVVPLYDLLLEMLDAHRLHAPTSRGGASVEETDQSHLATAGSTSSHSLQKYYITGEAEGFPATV

For the molecule `NC(=O)c1ccc(-c2nc(-c3ccc4c(c3)OCO4)c(-c3ccccn3)[nH]2)cc1`, the call in [1], in assay [2], in assay [3] and in [4] was inactive.
Usually AC50 stands for the concentration giving half of the maximal activity seen. On to `C(#Cc1ccccc1)c1ccccc1`, for which the figures for the AC50 in [5] and in assay [6] were 32.3 µM (active) and 28.5 µM (active), respectively.
On to `O=C(C=Cc1ccccc1)c1ccccc1`, for which the AC50 in assay [5] was 31.9 µM (active); in assay [6], 28.2 µM (active); in assay [8], 114 µM (active). Also, the call in [7] was inactive.
On to `COc1cc(O)c(CC=C(C)C)c(O)c1C(=O)/C=C/c1ccc(O)cc1`, for which the AC50 was 215 nM (active) and 797 nM (active) in the assay with DIO2 (gene 1734); 150 nM (active) and 222 nM (active) in the assay with DIO3 (gene 1735).
